# In the library only some 6.9% were active in any assay of this set; here they are far more common.
# Vif-APOBEC3F blk: qHTS for Inhibitors of Vif-A3F Interactions: qHTS | HeLa A3F-eYFP + Vif (tagged APOBEC3F with the HIV-1 protein that degrades it), YFP fluorescence increase | Potency, µM (titrated, usually from 46.1 µM), without a hit: at the top dose activity, negative = active | hit rate 0.2% among 390,000 | AID 602313, 2012; also: potency is read from the fitted curve at half-maximal effect; % of control where 0% means no effect; nearly all actives have a fitted effect of over 65% in size
#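 Fluorescence increase (Ex 488/Em 500-530) after overnight compound treatment at 37 deg C flags inhibition of Vif-driven A3F-eYFP loss in stable HeLa A3F-eYFP/Vif cells seeded overnight beforehand.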
# MCF10A rereplic: A quantitative high throughput screen for small molecules that induce DNA re-replication in MCF 10a normal breast cells | MCF 10A DNA re-replication, Hoechst nuclear intensity, 48 h | Potency, µM (titrated, usually from 46.1 µM), for inactives: at the highest dose activity, positive = re-replication, most hits filed as activators | hit rate 2.9% among 350,000; also: potency is read from the fitted curve at half-maximal effect; % of control where 0% means no effect; nearly all actives have a fitted effect of over 50% in size
# IL-1B inflam inh: qHTS for Inhibitors of Inflammasome Signaling: IL-1-beta AlphaLISA Primary Screen; THP-1 LPS/ATP IL-1B secretion, AlphaLISA, 16 h; hits give low values; activity change, % at 57.5 µM; hit rate 4.7% among 360,000; AID 743279, 2014; in the data active = activity change below about -50%; inconclusive = mostly about -30% to -49%; also: % is scaled to controls: 0 for no effect and ±100 for the full control effect
#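 Secreted IL-1B measured by AlphaLISA bead assay after 16 h compound exposure of THP-1 cells; compounds (final up to 57.5 uM) added 1 h before LPS (250 ng/mL) and ATP (1.25 mM) stimulation; lower signal means less secretion.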
# SW480 rerep: A quantitative high throughput screen for small molecules that induce DNA re-replication in SW480 colon adenocarcinoma cells; Potency, µM (top dose mostly 46.1 µM), inactives show top-dose re-replication activation, most hits filed as activators; SW480 DNA re-replication, Hoechst DNA content imaging, 48 h; hit rate 1.8% among 340,000; AID 624297, 2012; also: potency is read from the fitted curve at half-maximal effect; % of control where 0% means no effect; nearly all actives have a fitted effect of over 55% in size
#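 Compounds, transferred as 23 nL by pin tool, were incubated with cells for 48 hr; DNA content per nucleus was then quantified by Hoechst staining and fluorescence plate imaging.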
# Vif-A3G inh: qHTS for Inhibitors of Vif-A3G Interactions: qHTS. DNA dC->dU-editing enzyme APOBEC-3G (Homo sapiens), Q9HC16. HeLa A3G-eYFP + Vif (tagged APOBEC3G with the HIV-1 protein that degrades it), YFP fluorescence, overnight. Potency, µM (series often up to 46.1 µM), for the others: at the highest dose activity, negative = active, hits mostly inhibitors. hit rate 0.076% among 410,000; also: potency is read from the fitted curve at half-maximal effect; % is scaled to controls: 0 for no effect and ±100 for the full control effect; nearly all actives have a fitted effect of over 60% in size
# Target sequence (Q9HC16 whole entry, looked up): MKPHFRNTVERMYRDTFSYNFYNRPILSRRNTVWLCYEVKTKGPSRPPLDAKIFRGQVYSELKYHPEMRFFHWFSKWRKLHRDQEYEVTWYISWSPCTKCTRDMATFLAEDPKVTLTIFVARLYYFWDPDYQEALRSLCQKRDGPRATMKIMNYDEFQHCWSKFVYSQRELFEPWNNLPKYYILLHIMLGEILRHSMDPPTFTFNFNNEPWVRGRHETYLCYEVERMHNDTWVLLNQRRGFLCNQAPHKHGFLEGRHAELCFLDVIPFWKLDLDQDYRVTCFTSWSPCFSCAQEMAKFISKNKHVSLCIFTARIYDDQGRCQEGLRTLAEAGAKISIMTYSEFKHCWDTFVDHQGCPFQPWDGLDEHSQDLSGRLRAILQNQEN
#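 Read-out is eYFP fluorescence (Ex 488/Em 500-530) from Vif-expressing HeLa A3G-eYFP cells; more signal means A3G escaped Vif-mediated degradation. Cells plated overnight, compound pinned in, incubated overnight at 37 deg C.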
# Giardia killer: Small Molecules that selectively kill Giardia lamblia: qHTS. activity change, % at 7.66 µM, hits read low. hit rate 0.15% among 340,000. Giardia lamblia trophozoite viability. AID 540267, 2011; in the data active = activity change below about -80%; inconclusive = between about -30% and that limit;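 also: parasites exposed to compound for two days anaerobically before the ATP read; % is scaled to controls: 0 for no effect and ±100 for the full control effect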
#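 Each well holds 100 Giardia trophozoites and compound. After two days (48 hrs) at 37 deg C in anaerobic conditions, ATP is quantified by luminescence.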
# * hit, by the source's call; ? = inconclusive; . = no result shown. Unless noted, calls follow the shape of the dose curve; as a rule, active = well fitted curve in the direction sought with a large enough effect; inconclusive = small, poorly fitted or top-dose-only effect, or another doubt; inactive = no such curve, though single readings can be large; an effect the other way counts as inactive or inconclusive.
SMILES,Vif-APOBEC3F blk,MCF10A rereplic,IL-1B inflam inh,SW480 rerep,Vif-A3G inh,Giardia killer
CCN(CC)c1ccc(/C=N/NC(=O)c2ccc3nc[nH]c3c2)c(O)c1,3.2%,26.3%,134.8,20.6µM*,?,-5.3
CC(C)C[C@@H](CO)N(Cc1ccccc1)S(=O)(=O)N(Cc1ccccc1)[C@@H](CO)CC(C)C,3.7%,?,-63.4*,0.0%,-21.5%,19.9
COc1cc2c(cc1OC)C(COc1ccc(F)cc1)N(C(=O)C(C)C)CC2 (centres undefined),3.8%,.,.,.,-4.4%,.
CC1CC=CC2C1C(=O)N(Cc1ccccc1)C2c1cccc([N+](=O)[O-])c1 (centres undefined),.,.,.,.,3.0%,?
CCC(=O)NC(c1ccc([N+](=O)[O-])cc1)c1c(O)ccc2ccccc12 (centres undefined),1.8%,?,?,0.1%,-1.1%,-2.2
CN(Cc1ccccc1)C(=O)C1CCCN(Cc2cccc(Cl)c2)C1 (centres undefined),2.7%,0.291µM*,37.1,-42.8%,-0.8%,-6.6
COc1ccc(CN(Cc2ccccc2)C(=O)CN2CCN(C)CC2)cc1COc1ccc(NC(C)=O)cc1,.,.,.,.,.,-1.4
COc1ccc(-c2cc(C(F)(F)F)n3nc(C(=O)N4CCCC4)cc3n2)cc1,2.3%,-5.5%,-2.2,-6.9%,0.0%,-4.8
COc1ccccc1CNC(=O)c1oc2ccc(S(=O)(=O)N3CCCCC3)cc2c1C,0.0%,.,.,.,5.2%,.
Nc1nccc(/C=C/c2c(F)cccc2Cl)n1,-7.6%,-5.2%,-85.1*,?,4.0%,5.0
COc1ccc(C)cc1NC(=O)Nc1ccc2c(c1)CCC2,4.4%,23.1µM*,?,-9.2%,3.0%,?
COc1ccc(OC)c(-c2csc(NC(=O)Cc3ccc(OC)c(OC)c3)n2)c1,0.8%,-1.7%,-13.4,5.8%,-6.0%,16.2
c1ccc(CNc2nc(-c3ccccc3)nc3ccccc23)cc1,?,8.9%,-89.3*,1.1%,-6.8%,9.1
O=C(CCN1CCCCC1)c1ccc2c(c1)OCCO2,-4.1%,-42.3%,-86.3*,?,-12.8%,-0.9
N#Cc1ccc(NC(=O)Nc2ccc(Cl)cc2)cc1,3.2%,-1.8%,-109.8*,1.5%,-0.6%,8.6
Cc1cccn2c(=O)c3cc(C(=O)NC4CCCC4)c(=N)n(CC4CCCO4)c3nc12 (centres undefined),-2.3%,9.2µM*,10.4,?,-2.1%,6.2
O=C(COC(=O)c1nc(Cl)c(Cl)c(Cl)c1Cl)c1ccc[nH]1,0.7%,?,-102.6*,?,?,-4.3
CCCCCC(=O)N1C[C@H](O)[C@@H](n2cc(-c3ccc(F)cc3)nn2)C[C@@H]1c1ccc(Cl)cc1,0.1%,.,?,.,2.7%,.
Cc1cc(O)c(C(=O)/C=C/c2ccc(C(C)C)cc2)c(=O)o1,0.1%,?,-8.1,13.1%,-12.4%,-5.3
COc1ccc(NC(=O)N2CCCC(c3nc(-c4ccc(C(C)C)cc4)no3)C2)cc1 (centres undefined),-13.7%,?,-50.0*,8.0%,-1.1%,9.8
COCCn1c(=N)c(C(=O)NCCc2ccc(OC)cc2)cc2c(=O)n3cccc(C)c3nc21,-20.2%,?,-5.0,?,1.7%,-13.0
Cc1nc2c3cc(F)ccc3n(Cc3ccccc3F)c2s1,-14.8%,104.7%,8.0,?,?,1.6

# Source: PubChem
